From PubChem BioAssay
TDP1 block = inhibitors of human tyrosyl-DNA phosphodiesterase TDP1; Q9NUW8; recombinant TDP1, AlphaScreen DNA substrate cleavage; Potency, µM (highest dose often 130 µM), without a hit: at the top dose activity change, negative = inhibition, hits mostly inhibitors; 350,000 tested, 0.28% active; AID 485290; note: nearly all actives have a fitted effect of over 40% in size
Target sequence (Q9NUW8 whole entry, looked up): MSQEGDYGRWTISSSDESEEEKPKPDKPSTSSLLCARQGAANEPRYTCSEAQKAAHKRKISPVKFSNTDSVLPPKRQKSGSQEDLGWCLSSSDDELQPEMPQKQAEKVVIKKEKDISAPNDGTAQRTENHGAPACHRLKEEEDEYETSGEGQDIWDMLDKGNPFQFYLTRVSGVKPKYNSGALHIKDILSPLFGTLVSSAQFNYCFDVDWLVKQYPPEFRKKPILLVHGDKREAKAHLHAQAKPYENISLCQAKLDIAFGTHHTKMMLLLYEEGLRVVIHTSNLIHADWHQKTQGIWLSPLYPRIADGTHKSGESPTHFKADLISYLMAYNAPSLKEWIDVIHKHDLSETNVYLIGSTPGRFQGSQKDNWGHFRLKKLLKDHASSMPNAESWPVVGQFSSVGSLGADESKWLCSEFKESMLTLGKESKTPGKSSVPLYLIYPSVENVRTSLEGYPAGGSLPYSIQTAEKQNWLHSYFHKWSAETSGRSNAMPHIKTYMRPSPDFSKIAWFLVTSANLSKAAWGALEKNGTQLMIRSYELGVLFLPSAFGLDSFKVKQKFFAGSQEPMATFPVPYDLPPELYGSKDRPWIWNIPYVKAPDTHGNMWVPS
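Enzyme-compound mixtures sat 15 min at room temperature, followed by a 5 min reaction with 15 nM final substrate and 10 min with AlphaScreen beads. Recombinant human Tdp1 was used at 1 nM final.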
RORgamma inh = blocks mouse ROR gamma transcriptional activity. P51450. Drosophila S2 Gal4-RORgamma UAS-luciferase reporter, 20 h. Potency, µM (doses to about 53.6 µM), without a hit: at the top dose activity change, negative = inhibition, usual class: inhibitors. 310,000 tested, 5.4% active. AID 2551; note: nearly all actives have a fitted effect of over 60% in size
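Read-out: Photinus luciferase luminescence; inhibitors lower reporter signal. Insect Schneider cells with Gal4-ROR gamma fusion under metallothionein promoter, UAS reporter; 700 uM final copper sulfate induction, 20 hr, ambient temperature.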
Gal4-VP16 FLuc = inhibits Gal4-VP16 luciferase reporter, ROR gamma counter-screen; 310,000 tested, 3.5% active; Drosophila S2 Gal4-VP16 UAS-luciferase, luminescence, 20 h; Potency, µM (doses to about 53.6 µM), inactives show top-dose activity, negative = inhibition, most hits filed as inhibitors;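 note: Gal4-VP16 expression switched on by copper sulfate through the metallothionein promoter; nearly all actives have a fitted effect of over 50% in size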
DT40 TDP1 no CPT = qHTS for Inhibitors of human tyrosyl-DNA phosphodiesterase 1 (TDP1): qHTS in cells in absence of CPT | DT40 Tdp1-/- hTDP1 cells, no CPT, ATP luminescence, 48 h | Potency, µM (titrated, usually from 46.2 µM), for inactives: at the highest dose activity change, negative = growth inhibition, most hits filed as inhibitors | 420,000 tested, 15% active; note: nearly all actives have a fitted effect of over 55% in size
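A cellular qHTS used chicken DT40 cells lacking endogenous Tdp1 but carrying stably transfected human TDP1. Compounds were applied without camptothecin, and cell growth kinetics were judged by ATP-dependent luminescence after ≥48 hr.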
DT40 TDP1 CPT = DT40-hTDP1 cell growth loss with CPT; chicken DT40 Tdp1-/-;hTDP1 cells + 20 nM CPT, ATP luminescence, 48 h; Potency, µM (titrated, usually from 46.2 µM), for inactives: at the top dose activity change, negative = growth inhibition, hits mostly inhibitors; 420,000 tested, 12% active; note: nearly all actives have a fitted effect of over 55% in size
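Cell growth measured by CellTiter-Glo luminescence after a minimum 48 h, 37 C compound exposure with 20 nM CPT in Tdp1-knockout DT40 cells stably expressing hTDP1, seeded 400/well; qHTS titration format.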
Numbers without * were called inactive; ! = a repeat was not active; [ ] = dose if it differs, or a comment. Only some compounds are listed: those with a hit (about 19% of all), similar ones and a draw of the others. Calls come from the whole dose curve; as a rule, active = well fitted curve in the direction sought with a large enough effect; inconclusive = small, poorly fitted or top-dose-only effect, or another doubt; inactive = no such curve, though single readings can be large; an effect the other way counts as inactive or inconclusive. % is set by controls: 0 for no effect and ±100 for the full control effect; potency is the fitted concentration of half-maximal effect.

`COc1ccc(CN2Cc3cnnn3-c3ccccc3C2c2ccccc2)cc1` (centres undefined) gave DT40 TDP1 no CPT 16µM* and DT40 TDP1 CPT 16µM*.
Screening COc1ccc(C(=O)Nc2ccc(-c3cc(C(F)(F)F)nn3-c3ccccc3)cc2)cc1OC returned TDP1 block 12%, DT40 TDP1 no CPT 13µM* and DT40 TDP1 CPT 18µM*.
For CN1C2CCC1CC(OC(c1ccc(F)cc1)c1ccc(F)cc1)C2 (centres undefined) the results were TDP1 block 5%, DT40 TDP1 no CPT 7.3µM* and DT40 TDP1 CPT 6.5µM*.
Screening COc1ccc(NC(=O)c2cc([N+](=O)[O-])ccc2N2CCNCC2)cc1 returned TDP1 block 0%, RORgamma inh 6%, Gal4-VP16 FLuc -17%, DT40 TDP1 no CPT inconclusive and DT40 TDP1 CPT -3%.
For S=P(NCCNP(=S)(N1CC1)N1CC1)(N1CC1)N1CC1 the results were DT40 TDP1 no CPT 1.3µM* and DT40 TDP1 CPT -59%.
COc1cc(C2C(C#N)=C(N)Oc3cc(O)ccc32)cc(OC)c1OC (centres undefined) was read as TDP1 block 3%, RORgamma inh -35%, Gal4-VP16 FLuc -4%, DT40 TDP1 no CPT 1µM* and DT40 TDP1 CPT 1µM*.
For CCc1cc2c(nc1CC)CCN(CC/C(C)=N/OC)C2 the results were TDP1 block 6%[21 µM], RORgamma inh 1%[10 µM] and Gal4-VP16 FLuc -1%[10 µM].
`COC(=O)C[C@](O)(CCCC(C)(C)O)C(=O)O[C@@H]1C(OC)=CC23CCCN2CCc2cc4c(cc2[C@H]13)OCO4` (some centres undefined) gave DT40 TDP1 no CPT 0.0094µM* and DT40 TDP1 CPT 0.013µM*.
Screening COc1cc(C2SCC(=O)Nc3c2c(C)nn3-c2ccccc2)cc(OC)c1OC (centres undefined) returned TDP1 block 6%, RORgamma inh -7%, Gal4-VP16 FLuc 16%, DT40 TDP1 no CPT -9% and DT40 TDP1 CPT -20%.
`c1ccc(/N=C2\N=C(Nc3ccccn3)c3ccccc32)nc1` gave DT40 TDP1 no CPT 0.15µM* and DT40 TDP1 CPT 0.21µM*.
For CC(C)OP(=O)(OC(C)C)C(Nc1ccccc1)c1ccccc1C(F)(F)F (centres undefined) the results were TDP1 block 6%, RORgamma inh -23%, Gal4-VP16 FLuc 5%, DT40 TDP1 no CPT inconclusive and DT40 TDP1 CPT inconclusive.
Screening N/C(=N\N=C/c1ccc(-c2ccc(O)c(C(=O)O)c2)o1)N[N+](=O)[O-] returned TDP1 block 2.8µM*, RORgamma inh 3%, Gal4-VP16 FLuc -15%, DT40 TDP1 no CPT -23% and DT40 TDP1 CPT inconclusive.
`C[C@H](CO)N1C[C@H](C)[C@@H](CN(C)C(=O)Oc2ccccc2)OCc2cnnn2CCCC1=O` gave DT40 TDP1 no CPT -4% and DT40 TDP1 CPT 8%.
`C=CCN(c1ccc(C(=O)N(CC)CC)cc1)S(C)(=O)=O` gave TDP1 block 2%, RORgamma inh -5%, Gal4-VP16 FLuc -3%, DT40 TDP1 no CPT -11% and DT40 TDP1 CPT -13%.
For COc1ccc(-n2c(C)nc3cc(C(=O)N4CCC5(CC4)OCCO5)ccc32)cc1 the results were TDP1 block -3%, RORgamma inh -13%[0.365 µM], DT40 TDP1 no CPT inconclusive and DT40 TDP1 CPT inconclusive.
Screening O=c1[nH]c(O)c(N=Nc2ccc(S(=O)(=O)N3CCOCC3)cc2)c(=O)[nH]1 returned TDP1 block inconclusive, RORgamma inh -8%, Gal4-VP16 FLuc -4%, DT40 TDP1 no CPT -6% and DT40 TDP1 CPT 28%.
NC(=NCCc1ccc(I)cc1)SCCCc1cnc[nH]1 was read as TDP1 block 16%, RORgamma inh 1%, Gal4-VP16 FLuc -5%, DT40 TDP1 no CPT 13µM* and DT40 TDP1 CPT 15µM*.
CCCNc1nc2c(c(=O)[nH]c(=O)n2C)n1Cc1ccc(F)cc1 was read as TDP1 block -1%, RORgamma inh 19%, Gal4-VP16 FLuc inconclusive, DT40 TDP1 no CPT inconclusive and DT40 TDP1 CPT inconclusive.
Screening Cc1ccccc1N1C(=O)CC(=O)NC1=O returned TDP1 block 0%, RORgamma inh -15%, Gal4-VP16 FLuc 4%, DT40 TDP1 no CPT 4% and DT40 TDP1 CPT -11%.
For CC1=C2CCC3C(CCC4=CC(=O)CCC43C)C2CC1 (centres undefined) the results were DT40 TDP1 no CPT 29µM* and DT40 TDP1 CPT inconclusive.
`Cc1ccc(S(=O)(=O)N2Cc3cc(N4CCOCC4)ccc3-n3nncc3C2)cc1` gave DT40 TDP1 no CPT inconclusive and DT40 TDP1 CPT -28%.
`COc1cccc(NC(=O)CSC2=Nc3ccccc3C3=NC(CCC(=O)NCCc4ccccc4)C(=O)N23)c1` (centres undefined) gave TDP1 block 1%, DT40 TDP1 no CPT 21µM* and DT40 TDP1 CPT 21µM*.
For O=c1[nH]c2ccccc2n1C1CCN(Cc2ccc(-c3[nH]c4cc5ncnc5cc4nc3-c3ccccc3)cc2)CC1 the results were TDP1 block 19%, RORgamma inh 13%, Gal4-VP16 FLuc -20%, DT40 TDP1 no CPT 2.9µM* and DT40 TDP1 CPT 2.3µM*.
O=c1oc2ccccc2c(O)c1[C@H]1c2ccc(O)cc2Oc2c1c(=O)oc1ccccc21 was read as TDP1 block -12%, RORgamma inh -25%, Gal4-VP16 FLuc 2%, DT40 TDP1 no CPT 23µM* and DT40 TDP1 CPT inconclusive.
`CCC(C)n1c(O)c(/C=N/N2CCOCC2)c(=O)[nH]c1=S` (centres undefined) gave TDP1 block 0%, RORgamma inh -35%, Gal4-VP16 FLuc 1%, DT40 TDP1 no CPT -91% and DT40 TDP1 CPT 23µM*.
CN1CCC(N(C)c2nc(-c3ccc([N+](=O)[O-])cc3)nc3ccccc23)CC1 was read as TDP1 block 0%, RORgamma inh -23%, Gal4-VP16 FLuc inconclusive, DT40 TDP1 no CPT 12µM* and DT40 TDP1 CPT 8.2µM*.
`N#CC(C#N)=NNc1ccc(S(=O)(=O)N2CCCC2)cc1` gave TDP1 block 5%, RORgamma inh inconclusive, Gal4-VP16 FLuc inconclusive, DT40 TDP1 no CPT 16µM* and DT40 TDP1 CPT inconclusive.
Screening CN(C)P(=O)(CCl)Nc1ccccc1 (centres undefined) returned TDP1 block 3%, RORgamma inh -16%, Gal4-VP16 FLuc inconclusive, DT40 TDP1 no CPT -5% and DT40 TDP1 CPT 0%.
